Source: PubChem BioAssay
Several values for one entry are separate records, joined by “and”; a condition that tells them apart may be missing. Identical values can stand only once. Activity calls are given as the source filed them. No stated cut-off is given here; in the data, active means inhibition above about 80%; inactive means the rest.

assay: human astrocyte viability loss, single and combined drugs, cytotoxicity control for chromothriptic childhood tumor combination screen, cell-based, BGB or cisplatin IC20 combos (AID 1671460); details: Human astrocytes, drug combinations, measured here: combo with cisplatin IC20, at 0.5 µM, stronger effect = higher value;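 further: cells exposed to compounds for 96 hours before viability readout; 0% = vehicle and 100% = killing control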

Structure (SMILES)	inhibition
COc1ccccc1S(=O)(=O)Nc1ccc2c(c1)CN(C)C(=O)N2	4.75%
Cc1cc(C#N)cc(C)c1Oc1nc(Nc2ccc(C#N)cc2)nc(N)c1Br	-7.51%
Nc1ncn(C2OC(CO)C(O)C2O)c(=O)n1 (configuration not stated)	11.2%
Cc1cc(C)c(Nc2ccnc(Nc3ccc(C#N)cc3)n2)c(C)c1	9.36%
COc1ccc(CC(N)C(=O)NC2C(CO)OC(n3cnc4c(N(C)C)ncnc43)C2O)cc1 (configuration not stated)	14.8% and 91.4%
O=c1ccn(C2OC(CO)C(O)C2O)c(=O)[nH]1 (configuration not stated)	12.5% and -5.12%
CC=C1NC(=O)C2CSSCCC=CC(CC(=O)NC(C(C)C)C(=O)N2)OC(=O)C(C(C)C)NC1=O (configuration not stated)	101%
CN(C)CC(=O)Nc1ccc2[nH]c(=O)c3ccccc3c2c1	6.3% and -10.6% and 20.9%
CC1OC(n2cc(F)c(=O)[nH]c2=O)C(O)C1O (configuration not stated)	-13.1%
Nc1ccn(C2OC(CO)C(O)C2(F)F)c(=O)n1 (configuration not stated)	58.6% and 65% and 62%
Cc1cn(C2CC(N=[N+]=[N-])C(CO)O2)c(=O)[nH]c1=O (configuration not stated)	-32% and 7.19%
CC(C=CC(=O)NO)=CC(C)C(=O)c1ccc(N(C)C)cc1 (configuration not stated)	96%
NC(=S)NN=Cc1ncccc1N	11.3%
CC(C)(C#N)c1ccc(N2C(=O)OCc3cnc4ccc(-c5cnc6ccccc6c5)cc4c32)cc1	-5.44%
CC1CN(c2c(F)c(N)c3c(=O)c(C(=O)O)cn(C4CC4)c3c2F)CC(C)N1 (configuration not stated)	-10.7%
CCCCN(Cc1ccc(C(=O)NO)cc1)C(=O)Nc1ccccc1	10.7% and -23.3%
O=c1[nH]cnc2c1ncn2C1OC(CO)C(O)C1O (configuration not stated)	-4.13% and 24.5%
Cc1cc(C=CC#N)cc(C)c1Nc1ccnc(Nc2ccc(C#N)cc2)n1	-1.66%
CC(Oc1cc(-c2cnn(C3CCNCC3)c2)cnc1N)c1c(Cl)ccc(F)c1Cl (configuration not stated)	-4.28%
O=C(O)c1cc2cccc([N+](=O)[O-])c2[nH]1	-5.7%
O=c1[nH]c(=O)n(C2CC(O)C(CO)O2)cc1I (configuration not stated)	-19.9%

assay: growth inhibition of BT084 medulloblastoma cells, cell-based, ICGC_MB145, cisplatin and BGB IC40 combos (AID 1671461); details: drug combinations, at 0.5 µM, stronger effect = higher value;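 further: cells exposed to drugs for 96 hours; 0% = vehicle DMSO and 100% = high DMSO full killing control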

Structure (SMILES)	inhibition
COc1ccccc1S(=O)(=O)Nc1ccc2c(c1)CN(C)C(=O)N2	-13.5% (inactive)
Cc1cc(C#N)cc(C)c1Oc1nc(Nc2ccc(C#N)cc2)nc(N)c1Br	-18% (inactive)
Nc1ncn(C2OC(CO)C(O)C2O)c(=O)n1 (configuration not stated)	10.9% (inactive)
Cc1cc(C)c(Nc2ccnc(Nc3ccc(C#N)cc3)n2)c(C)c1	8.57% (inactive)
COc1ccc(CC(N)C(=O)NC2C(CO)OC(n3cnc4c(N(C)C)ncnc43)C2O)cc1 (configuration not stated)	25.7% (inactive) and 46.2% (inactive)
O=c1ccn(C2OC(CO)C(O)C2O)c(=O)[nH]1 (configuration not stated)	5.91% (inactive) and -28.7% (inactive)
CC=C1NC(=O)C2CSSCCC=CC(CC(=O)NC(C(C)C)C(=O)N2)OC(=O)C(C(C)C)NC1=O (configuration not stated)	93.8% (active) and 102% (active)
CN(C)CC(=O)Nc1ccc2[nH]c(=O)c3ccccc3c2c1	-5% (inactive) and -17.7% (inactive) and -25% (inactive)
CC1OC(n2cc(F)c(=O)[nH]c2=O)C(O)C1O (configuration not stated)	-33.9% (inactive)
Nc1ccn(C2OC(CO)C(O)C2(F)F)c(=O)n1 (configuration not stated)	-11% (inactive) and -2.39% (inactive) and 3.77% (inactive)
Cc1cn(C2CC(N=[N+]=[N-])C(CO)O2)c(=O)[nH]c1=O (configuration not stated)	-31.2% (inactive) and -18.3% (inactive)
CC(C=CC(=O)NO)=CC(C)C(=O)c1ccc(N(C)C)cc1 (configuration not stated)	86.5% (active)
NC(=S)NN=Cc1ncccc1N	-38.9% (inactive)
CC(C)(C#N)c1ccc(N2C(=O)OCc3cnc4ccc(-c5cnc6ccccc6c5)cc4c32)cc1	-28.9% (inactive)
CC1CN(c2c(F)c(N)c3c(=O)c(C(=O)O)cn(C4CC4)c3c2F)CC(C)N1 (configuration not stated)	-22.6% (inactive)
CCCCN(Cc1ccc(C(=O)NO)cc1)C(=O)Nc1ccccc1	4.6% (inactive) and 18.3% (inactive)
O=c1[nH]cnc2c1ncn2C1OC(CO)C(O)C1O (configuration not stated)	-1.88% (inactive) and -23.7% (inactive)
Cc1cc(C=CC#N)cc(C)c1Nc1ccnc(Nc2ccc(C#N)cc2)n1	-3.04% (inactive)
CC(Oc1cc(-c2cnn(C3CCNCC3)c2)cnc1N)c1c(Cl)ccc(F)c1Cl (configuration not stated)	5.1% (inactive)
O=C(O)c1cc2cccc([N+](=O)[O-])c2[nH]1	-15.5% (inactive)
O=c1[nH]c(=O)n(C2CC(O)C(CO)O2)cc1I (configuration not stated)	-4.3% (inactive)
